# Measurements published in PubChem BioAssay.
# Active and inactive are the calls of the source. No rule for the calls is given here.
# Biological target: Pantothenate synthetase (Mycobacterium tuberculosis (strain ATCC 25618 / H37Rv)) (UniProt P9WIL5)
# Assay: Coupled enzyme confirmation of inhibitors against recombinant Mtb PanC (AID 375);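 also: 0% = full reaction with vehicle and 100% = no enzyme background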
# Details: coupled enzyme assay; at 10 µM, active compounds read high
# Pantothenate synthetase (Mycobacterium tuberculosis (strain ATCC 25618 / H37Rv)), sequence (P9WIL5 whole entry, looked up): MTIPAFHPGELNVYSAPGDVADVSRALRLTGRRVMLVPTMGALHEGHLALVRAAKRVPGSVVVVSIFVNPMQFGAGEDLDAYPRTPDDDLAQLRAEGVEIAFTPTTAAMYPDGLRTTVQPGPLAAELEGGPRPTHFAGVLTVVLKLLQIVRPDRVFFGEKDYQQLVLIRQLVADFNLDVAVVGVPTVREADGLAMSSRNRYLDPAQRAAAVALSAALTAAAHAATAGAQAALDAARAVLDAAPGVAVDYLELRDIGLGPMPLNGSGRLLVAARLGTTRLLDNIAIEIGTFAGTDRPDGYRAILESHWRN
row,Compound,inhibition
1,Cc1ccc(CCNC(=O)CC2Oc3ccc(C)cc3NC2=O)cc1 (centres undefined),0% (inactive)
2,Clc1ccc(SCCn2ccnc2)cc1,0% (inactive)
3,CC(=O)NC(CCS(C)(=O)=O)C(=O)Nc1cc(C)on1 (centres undefined),0% (inactive)
4,CCN(CC)c1ccc(CNc2ccc(Br)cn2)cc1,0% (inactive)
5,CN1CCN(Cc2nc3c(c(=O)[nH]c(=O)n3C)n2CCc2ccccc2)CC1,0% (inactive)
6,COc1c(C(=O)Nc2c(C)n(C)n(-c3ccccc3)c2=O)ccc2ccccc12,0% (inactive)
7,Cc1ccc2c(c1)NC(=O)C(CC(=O)NCCCN1CCN(c3cc(Cl)ccc3C)CC1)O2 (centres undefined),1% (inactive)
8,Cc1ccc2[nH]c(=O)c(CN(CCCO)S(=O)(=O)c3c(C)ccc4nsnc34)cc2c1,6% (inactive)
9,COc1c(Br)cc2c(C)c(C(=O)O)oc2c1Br,2% (inactive)
10,COc1ccc(-c2cc3ccc(OCc4nn[nH]n4)cc3oc2=O)cc1,7% (inactive)
11,Nc1ncnc(Nc2ccccc2C(F)(F)F)n1,0% (inactive)
12,COC(=O)c1ccc(CN(c2ccccc2OC)S(=O)(=O)c2cccs2)o1,2% (inactive)
13,Oc1cccc(Nc2nc(NCC3CCCO3)c3ccccc3n2)c1 (centres undefined),1% (inactive)
14,Cc1oc(C(=O)O)cc1CSCc1cc(C(=O)O)c(C)o1,2% (inactive)
15,CCOc1ccccc1C1CC(=O)Nc2cc3c(cc21)OCO3 (centres undefined),0% (inactive)
16,Cc1cc(NC(=O)CSc2nnc(COc3cccc(C)c3C)n2Cc2ccco2)no1,0% (inactive)
17,CC(=O)Nc1ccc(S(=O)(=O)Nc2nc3n(n2)C(c2ccccc2)CC(=O)N3)cc1 (centres undefined),0% (inactive)
18,N#Cc1nc(COc2ccccc2)oc1NCCN1CCOCC1,0% (inactive)
19,CCSCc1nnc(SCC(=O)Nc2cccc(SC)c2)n1C,4% (inactive)
20,Fc1ccccc1-c1nc(NCCCN2CCOCC2)c2ccccc2n1,0% (inactive)

row,Compound,inhibition
1,Cn1c(C(=O)N2CCCC(C(=O)NCCCc3ccccc3)C2)cc2sccc21 (centres undefined),0% (inactive)
2,CCOC(=O)c1cc(NC(=O)SCC(=O)O)c(C)nc1C,0% (inactive)
3,COc1ccccc1-c1nnc2sc(-c3ccc(N(C)C)cc3)nn12,5% (inactive)
4,CCCNC(=O)C1=C(C)C(=O)OC12CCC(C)CC2 (centres undefined),0% (inactive)
5,O=C(COC(=O)c1cc(S(=O)(=O)N2CCOCC2)cs1)c1ccccc1,0% (inactive)
6,c1coc(CN2CN=C(Nc3nc4ccccc4s3)NC2)c1,0% (inactive)
7,Cc1[nH]nc(N=CC2=C(O)CC(C)(C)CC2=O)c1-c1ccc(Cl)cc1,0% (inactive)
8,O=S1(=O)CCC(N=Cc2cc(Br)ccc2O)C1 (centres undefined),0% (inactive)
9,CN1/C(=C\C(=O)C(F)F)C(C)(C)c2ccccc21,0% (inactive)
10,Cc1nc(NC(=O)c2ccccc2)sc1-c1csc(NCc2ccco2)n1,0% (inactive)
11,Cc1cccc(C)c1NC(=O)N1CCN(C2CCCCC2)CC1,0% (inactive)
12,COc1cc(-c2nnc(SCC(=O)c3ccc(C)cc3)o2)cc(OC)c1OC,0% (inactive)
13,CCN1CCN(C(c2cccs2)C(C)NC(=O)c2ccccc2)CC1 (centres undefined),12% (inactive)
14,CCOC(=O)c1[nH]c(C)c(C(=O)NC)c1C,0% (inactive)
15,COc1ccc(CCNC(=O)c2cc(-c3cc(C)c(C)cc3O)n[nH]2)cc1OC,0% (inactive)
16,CCN1CCN(c2nc(-c3cccnc3)nc3ccccc23)CC1,0% (inactive)
17,COc1ccc(NC(=O)CN2CCN(CC(=O)Nc3cc(OC)cc(OC)c3)CC2)cc1,8% (inactive)
18,Cc1ccc(S(=O)(=O)N2CCC(C(=O)NCCN3CCCCCC3)CC2)cc1,0% (inactive)
19,Cc1ccc(NC(=O)COC(=O)c2ccn(C)n2)cc1,0% (inactive)
